Drawing on PubChem BioAssay (Tox21), this text covers outcome for 25 compounds.

Records with an inconclusive call do not appear. Activity calls are given as the source filed them. Calls follow the shape of the full dose curve.

The experiment deals with Vitamin D3 receptor (Homo sapiens) (UniProt P11473). The experiment in a line: qHTS assay to identify small molecule agonists of the vitamin D receptor (VDR) signaling pathway (AID 743222). Conditions: HEK293T VDR-UAS-bla, beta-lactamase FRET ratio, 16 h; series mostly up to 63.5 µM. The source says: National Center for Advancing Translational Sciences [NCATS]
Vitamin D3 receptor (Homo sapiens), sequence (P11473 whole entry, looked up): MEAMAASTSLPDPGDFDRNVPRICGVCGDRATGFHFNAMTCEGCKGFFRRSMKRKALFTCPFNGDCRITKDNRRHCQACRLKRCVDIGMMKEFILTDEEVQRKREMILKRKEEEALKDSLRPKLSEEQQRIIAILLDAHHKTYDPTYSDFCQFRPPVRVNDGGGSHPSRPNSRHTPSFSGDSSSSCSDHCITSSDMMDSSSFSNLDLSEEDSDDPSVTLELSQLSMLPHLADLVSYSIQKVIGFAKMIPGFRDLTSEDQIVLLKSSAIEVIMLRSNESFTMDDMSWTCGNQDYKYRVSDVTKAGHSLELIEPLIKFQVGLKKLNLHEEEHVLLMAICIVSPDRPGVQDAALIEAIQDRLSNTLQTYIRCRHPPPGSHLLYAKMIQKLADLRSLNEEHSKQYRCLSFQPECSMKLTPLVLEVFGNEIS
NIH Chemical Genomics Center [NCGC]
U.S. Environmental Protection Agency [EPA]
National Institutes of Environmental Health Sciences [NIEHS]
National Toxicology Program [NTP]
U.S. Food and Drug Administration [FDA]
The vitamin D receptor (VDR), a member of nuclear hormone receptor superfamily, plays a critical role in calcium homeostasis and bone metabolism. It is also involved in cell differentiation and growth, and thrombogenicity.
Tox21 Assay Protocol Summary:
VDR-bla cells were dispensed at 2,000 cells/6 uL/well into black wall/clear-bottom 1536-well plates using a Multidrop Combi (Thermo Fisher Scientific, Waltham, MA) dispenser. After the assay plates were incubated at a 37C and 5% CO2 for 4 h, 23 nL of compounds dissolved in DMSO, positive controls or DMSO only was transferred to the assay plate by a Pintool station (Kalypsys, San Diego, CA). The plates were incubated at 37C and 5% CO2 for 16 h. After 1 uL of LiveBLAzerTM B/G FRET substrate was added using a Bioraptr Flying Reagent Dispenser (FRD) workstation (Beckman Coulter, Indianapolis, IN, USA), the plates were incubated at room temperature for 2 h, and fluorescence intensity was measured by an Envision plate reader (PerkinElmer, Shelton, CT).
(In general: In qHTS, concentration-response curves come from the screen itself.)
Take `CCC(C)(C)c1ccc(CC(C)CN2C[C@@H](C)O[C@@H](C)C2)cc1` (stereo not given in full): the result was inactive. As for `CC(O)(c1ccc(Cl)cc1)c1ccc(Cl)cc1`, the entry is “inactive”.

In the case of `CCCCCCCCCCCCCCCCC(C(=O)O)C(O)(CC(=O)O)C(=O)O` (stereo not given), the outcome was inactive. Take `COc1cccc(-c2ccc(/C=C\CN3CCCCCC3)cc2Cl)c1`: the result was inactive. As for `c1ccc2cc3c4ccccc4c4ccccc4c3cc2c1`, the entry is “inactive”; as for `O=C1OC(O)C(C(Cl)Cl)=C1Cl` (stereo not given), “inactive”; as for `CCCCC/C=C\C=C\C(=O)OCC`, “inactive”. As for `O=C1CCC/C=C\CCCCCCCCCC1`, the entry is “inactive”. To `c1ccc(-c2ccc(C(c3ccccc3)n3ccnc3)cc2)cc1` (stereo not given) belongs “inactive”; to `CCCCCCCCCCCCN1CCCC1=O`, “inactive”. Consider `CCCCCCCCOC(=O)c1cc(O)c(O)c(O)c1`, for which the result was inactive.

As to `CC(Cc1ccc(O)c(O)c1)C(C)Cc1ccc(O)c(O)c1` (stereo not given), the outcome was inactive. With `S=C1NC=NC2N=CNC12` (stereo not given), the result was inactive.

On to `CN1CCN(c2ccccc2/C=C2\SCCN(c3ccc(Cl)c(Cl)c3)C2=O)CC1`, for which the outcome was inactive.

For `O=C1OC(=O)c2cc(-c3ccc4c(c3)C(=O)OC4=O)ccc21`, the outcome was inactive. As for `COc1c(Br)cc(Br)c(C)c1Br`, the entry is “inactive”; as for `CCCCCCCC/C=C\CCCCCCCC(=O)N(CCO)CCO`, “inactive”. To `O=C(CCN1CCC(c2ccccc2)C1)c1ccc2c(c1)OCCO2` (stereo not given) belongs “inactive”.

As for `O=C1CCCCCCCCCCCCCC1`, the result was inactive. As for `CC(=O)[C@]1(O)Cc2c(O)c3c(c(O)c2[C@@H](O[C@H]2C[C@H](N)[C@H](O)[C@H](C)O2)C1)C(=O)c1ccccc1C3=O`, the entry is “inactive”; as for `N#Cc1nc(Cl)c(Cl)c(Cl)c1Cl`, “inactive”.

For `CN[C@H]1CC[C@@H](c2ccc(Cl)c(Cl)c2)c2ccc(S(N)(=O)=O)cc21`, the result was inactive. To `O=C(Nc1ccccc1)c1cc(Cl)ccc1O` belongs “inactive”; to `CN1CCN(CCCN2c3ccccc3Sc3ccc(Cl)cc32)CC1`, “inactive”; to `SC1CCCCC1`, “inactive”.
